PME-1 primary = blocks human protein phosphatase methylesterase 1. Q9Y570. recombinant PME-1, FP-Rh probe fluorescence polarization. inhibition, % at 5.9 µM. actives 0.53% (n = 320,000). AID 2130;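 active = inhibition above the campaign mean of all compounds plus 3 SD, cut at about 26% in these data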;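 also: competitive labeling of PME-1 active site by serine hydrolase directed probe; inhibitors block probe labeling so polarization falls and inhibition rises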
Target sequence (Q9Y570 whole entry, looked up): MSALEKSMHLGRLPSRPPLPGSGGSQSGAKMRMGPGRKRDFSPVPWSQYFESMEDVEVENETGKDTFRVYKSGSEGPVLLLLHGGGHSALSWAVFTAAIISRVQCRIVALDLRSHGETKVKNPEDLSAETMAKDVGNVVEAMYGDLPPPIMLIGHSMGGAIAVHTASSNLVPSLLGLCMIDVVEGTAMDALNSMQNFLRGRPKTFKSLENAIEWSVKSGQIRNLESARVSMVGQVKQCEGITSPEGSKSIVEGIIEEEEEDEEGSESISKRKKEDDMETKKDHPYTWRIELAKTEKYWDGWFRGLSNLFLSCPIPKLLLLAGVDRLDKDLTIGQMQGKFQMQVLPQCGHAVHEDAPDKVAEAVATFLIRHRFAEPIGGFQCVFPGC
PREPL inhibitor = human PREPL enzyme inhibition | Q4J6C6 | inhibition, % at 5.96 µM | AID 2751 | actives 0.68% (n = 320,000) | recombinant PREPL, fluorescence polarization activity-based probe; in the data active = inhibition above about 43%
Fam108B inh = Fam108B inhibition, counter-screen for RBBP9 inhibitors | recombinant Fam108B, FP-Rh probe fluorescence polarization | inhibition, % at 9.51 µM | actives 0.33% (n = 300,000) | AID 1947;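 active = inhibition above the screen mean inhibition plus 3 SD, computed separately per campaign, cut at about 18% in these data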;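 also: inhibitors lower polarization as less probe binds the enzyme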
LYPLA1 inh = LYPLA1 (human) inhibition in PME1 counter-screen. recombinant LYPLA1, FP-Rh probe fluorescence polarization. inhibition, % at 5.9 µM. AID 2174. actives 0.16% (n = 320,000);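 active = inhibition above the mean of all tested compounds plus 3 SD, set per campaign, cut at about 14% in these data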;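 also: inhibitors block serine hydrolase probe labeling of LYPLA1 so polarization falls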
LYPLA2 inh = counter-screen for PME1 inhibitors: inhibitors of human LYPLA2; inhibition, % at 5.9 µM; actives 0.38% (n = 320,000); recombinant LYPLA2, FP-Rh probe fluorescence polarization;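 active = inhibition above the screen-wide mean plus 3 SD, limit set per campaign, cut at about 26% in these data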
Target sequence (O95372 whole entry, looked up): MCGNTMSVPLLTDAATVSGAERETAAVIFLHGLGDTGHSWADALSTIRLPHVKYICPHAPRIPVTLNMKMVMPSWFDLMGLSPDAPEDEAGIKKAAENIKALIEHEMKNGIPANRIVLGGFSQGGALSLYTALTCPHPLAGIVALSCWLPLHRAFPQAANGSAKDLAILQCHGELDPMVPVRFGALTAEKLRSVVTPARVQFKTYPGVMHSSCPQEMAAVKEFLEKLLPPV
Fam108b inh conf = Fam108b (mouse) hydrolase inhibition, confirmation assay; shares compounds with Fam108B inh; recombinant Fam108b, FP-Rh probe fluorescence polarization; inhibition, % at 9.51 µM; actives 44% (n = 930);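 active = inhibition above a limit from the primary screen, the mean over all compounds plus 3 SD, cut at about 19% in these data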;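 also: inhibitors free the probe so polarization falls as inhibition rises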
Fam108b inh = inhibits mouse Fam108b in gel-based ABPP | AID 588649 | actives 44% (n = 260) | recombinant Fam108b, fluorophosphonate probe | inhibition, % at 20 µM | shares compounds with Fam108B inh; in the data active = inhibition above about 40%
Numbers stand for hits; . = inactive; / = not tested or not shown. Sampled rows, rich in hits. Any-hit rate of the full collection: about 1.3%.

SMILES | PME-1 primary | PREPL inhibitor | Fam108B inh | LYPLA1 inh | LYPLA2 inh | others
Cc1cc2cc(CCNC(=O)CCc3ccccc3)c(=O)[nH]c2cc1C | . | . | . | . | .
Cc1ccc(S(=O)(=O)N(C)C)cc1NC(=O)CCc1c[nH]c2ccccc12 | . | . | . | . | .
O=C(Nc1ccc(Cl)cc1)c1cc2c(cc1O)[nH]c1ccccc12 | . | . | 25 | . | . | Fam108b inh conf=.
CCOC(=O)c1sc(NC(=O)Nc2ccc(Cl)cc2)cc1C | . | . | 44.1 | . | . | Fam108b inh conf=83.2;Fam108b inh=95.0
N=C1/C(=C\c2ccc(-c3cccc(C(=O)O)c3)o2)C(=O)N=C2SC=C(c3ccccc3)N12 | . | . | 24 | . | . | Fam108b inh conf=.
Cc1ccccc1-c1nc2sc3c(c2c(=O)o1)CCC3 | . | . | 21 | . | . | Fam108b inh conf=.
COc1cccc(-c2nnc(NC(=O)c3ccc(S(=O)(=O)N4CCOCC4)cc3)o2)c1 | . | . | . | . | .
CC(=O)Nc1ccc2[nH]c3ccccc3c2c1 | . | . | . | . | .
CCOC(=O)C1=C(SCC)c2cc3c(n2C1=O)CCCC3 | . | . | 22.5 | . | . | Fam108b inh conf=.
COc1ccc(CN(C)Cc2cc(=O)n3ccsc3n2)c(OC)c1OC | . | . | . | . | .
Oc1ccc(/C=N/Nc2cccc3cccnc23)c(O)c1 | 35.7 | . | 20.6 | . | . | Fam108b inh conf=20.7
CCC(Sc1nc2cc(OC)c(OC)cc2c(=O)n1CCc1ccc(OC)c(OC)c1)C(=O)NCCOC (centres undefined) | . | . | . | . | .
COC(=O)c1ccc(N2NC(=O)/C(=C/c3ccc(OC)c(OC)c3)C2=O)cc1 | . | . | . | . | .
CC(NCC(=O)NC(=O)NC1CCCC1)c1ccc(Cl)cc1Cl (centres undefined) | . | . | . | . | .
O=C(CSc1nnc(SCc2ccccc2Cl)s1)N/N=C/c1c[nH]c2ccccc12 | 36 | . | . | . | .
Cn1c(=N)n(CC(=O)c2ccc(Cl)c(Cl)c2)c2ccccc21 | . | . | 21 | . | . | Fam108b inh conf=.
O=S(=O)(O)c1cc(O)c2c(O)c(N=Nc3cc(Cl)ccc3O)c(S(=O)(=O)O)cc2c1 | . | . | 23.6 | . | . | Fam108b inh conf=.
O=C(NC(=S)NCCc1ccccc1)c1cccc(Cl)c1 | . | . | . | . | .
CN1C(=O)/C(=C/c2ccc(C(=O)Nc3ccc(O)cc3C(=O)O)cc2)SC1=S | 35 | . | 19 | . | . | Fam108b inh conf=.
Cc1[nH]c2ccccc2c1/C=N/Nc1nc(Nc2ccc(F)cc2)nc(N2CCOCC2)n1 | . | . | 22 | . | . | Fam108b inh conf=.
CC(C)CSC1=NSC2=NC(=O)/C(=C\c3coc4ccccc4c3=O)C(=N)N12 | . | . | 37.1 | . | . | Fam108b inh conf=40.5;Fam108b inh=.
CCN(CC)S(=O)(=O)c1ccc(Nc2nc3ccccc3n3nnnc23)cc1 | . | . | 26 | . | . | Fam108b inh conf=.
COc1ccc(OC)c2[nH]c(C(=O)N/N=C/c3ccccc3O)cc12 | 60 | . | 53 | . | . | Fam108b inh conf=21
COc1ccc(OC)c(Nc2nc(-c3sc(N)nc3C)cs2)c1 | . | . | 21.0 | . | . | Fam108b inh conf=.
N#CC1=C(c2ccccc2)/C(=C/c2ccccc2)OC1=O | . | . | 19.4 | . | . | Fam108b inh conf=23.3
SMILES | PME-1 primary | PREPL inhibitor | Fam108B inh | LYPLA1 inh | LYPLA2 inh | others
Cc1[nH]c2ccccc2c1/C=N/NC(=O)c1cccc(S(=O)(=O)Nc2cccc(C(F)(F)F)c2)c1 | . | . | 40 | . | . | Fam108b inh conf=32
Cc1ccc(C(C)C)c(OCc2ccc(C(=O)N/N=C/c3ccc(O)c(O)c3)cc2)c1 | 37.5 | . | 34.7 | . | . | Fam108b inh conf=.
CCCC#CCN1CCN(C23CC4CC(CC(C4)C2)C3)CC1 | . | . | 18 | . | . | Fam108b inh conf=.
O=C(CCNc1cccc(F)c1)c1cccc([N+](=O)[O-])c1 | . | . | . | . | .
Nc1nn2cc(-c3ccc(Br)cc3)nc2c2ccccc12 | . | . | 27 | . | . | Fam108b inh conf=.
CC(CNC(=O)CN1C(=O)COc2ccc(S(=O)(=O)N3CCCCC3)cc21)c1ccccc1 (centres undefined) | . | . | . | . | .
COc1cc(/C=C/c2ccc3cccc(O)c3n2)ccc1O | 34 | . | . | . | .
Cc1cc(C)c2c(CC(=O)NC3CCS(=O)(=O)C3)coc2c1 (centres undefined) | . | . | . | . | .
COc1cc(NC(=O)c2cc3ccccc3cc2O)c(OC)cc1Cl | 42 | . | 30 | . | . | Fam108b inh conf=.
COc1cc(-c2c(C#N)c(N)nc3c2CCCC3)cc(OC)c1OC | . | . | . | . | .
Cc1ccc(N(CC(=O)NC(C)C)C(=O)CCC(=O)Nc2nccs2)c(C)c1 | . | . | . | . | .
Cc1ccc(C(C)C)c(OCc2ccc(C(=O)N/N=C/c3cccc(O)c3O)cc2)c1 | 49.4 | . | 28.2 | . | . | Fam108b inh conf=.
CC(C)(C)c1nc2scc(-c3ccc(Br)cc3)c2c(=O)o1 | . | . | 27 | . | . | Fam108b inh conf=29
Cc1ccc2c(c1)C(=O)N(CCCCO)C2=O | . | . | . | . | .
CC[C@](C)(O)c1cc2ccccc2c(=O)o1 | / | . | / | / | /
O=C(O)c1ccc(N/N=C/C2=C(N3CCOCC3)C(=C\c3ccccc3)/CC2)cc1 | . | . | 19 | . | . | Fam108b inh conf=22
CC(=O)c1ccc2c(c1)N(CCCN1CCC(CCO)CC1)c1ccccc1S2 | . | . | . | . | .
Cc1cc(=O)oc2cc(OCC(=O)NC3CCCCC3)ccc12 | . | . | . | . | .
Cc1ccc(/C=C2/SC(=S)N(c3ccc(S(=O)(=O)Nc4nccs4)cc3)C2=O)cc1 | . | . | . | . | .
Cc1nc(N2CCCC2)c2nnn(Cc3ccccc3Cl)c2n1 | . | . | . | . | .
O=C(CNC(=S)N(Cc1ccccc1)Cc1cccnc1)NCCN1CCOCC1 | . | . | . | . | .
O=C(O)CCCN1C(=O)/C(=C\c2ccc(-c3nc4ccccc4s3)o2)SC1=S | . | . | 20 | . | . | Fam108b inh conf=.
CCCOc1ccc(/C=N/Nc2ccccc2[N+](=O)[O-])c(O)c1 | . | . | . | . | .
CCCN(C(=O)COC(=O)CNC(=O)c1ccc2ccccc2c1)c1c(N)n(Cc2ccccc2)c(=O)[nH]c1=O | . | . | . | . | .
O=C1C(Nc2cccc(O)c2)=C(N2CCCCC2)C(=O)c2ccccc21 | . | . | 19.6 | . | . | Fam108b inh conf=20.5
Cc1cccc(NC(=O)CSc2nnc(CNC(=O)c3cccs3)o2)c1C | . | . | . | . | .
